# High-throughput results deposited in PubChem by Broad Institute.
# In the library only some 3.8% were active in any assay of this set; here they are far more common.
# Wnt bcat act: activates Wnt/beta-catenin signaling in a reporter cell assay. activator, plate reader. activation, % at 9.35 µM. hit rate 1.2% among 300,000; in the data active means activation above about 30%, passing the limit was not always enough; inconclusive means no clear call, values can overlap the other calls
# esBAF inh: inhibitors of esBAF chromatin remodeling in mouse ES cells; Bmi1-luciferase knock-in reporter, 24 h; 100% = twice the neutral-well signal; reporter increase, % at 12.5 µM; hit rate 2% among 350,000; in the data active means activation above about 40%; inconclusive means no clear call, values can overlap the other calls;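 further: a rise in the Bmi1 reporter signal indicates esBAF inhibition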
# MITF act: increases MITF-driven TRPM1 promoter luciferase signal | SK-MEL-5 TRPM1-promoter luciferase, 24 h; % of positive control, neutral wells = 0 | activation, % at 12.5 µM | hit rate 0.75% among 300,000 | AID 588334;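 active means mean activation of at least 80% with every replicate also reaching 80%; inconclusive means mean reaches 80% but some replicate falls short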
# HSF1 inhib: HSF1 inhibition; NIH3T3-HGL HSE-luciferase, MG132-induced, luminescence 8 h; stronger effect = lower value; activity change, negative = inhibition, % at 7.5 µM (by protocol); hit rate 0.77% among 300,000; AID 2098;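 active means more than half of replicate wells show activity change below -50%, luminescence cut by over half; inconclusive means some wells, but at most half, below -50%; inactive means no replicate well below -50%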;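 further: luciferase reports HSF-1 transcriptional activity via heat shock element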
# HSF1 activator: increases HSF-1 driven luciferase reporter signal; NIH3T3-HGL HSF-1 luciferase reporter, MG132, 8 h; 100% = twice DMSO control signal; hit rate 1.7% among 300,000; AID 504408; activation, % at 9 µM;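 active means mean replicate activation of at least 50% with a set share of replicates each reaching 50%; inconclusive means only one of those two conditions met; inactive means mean below 50% and too few replicates reaching it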
# Hits are given with their value; 0 = inactive; ? = inconclusive; - = no result shown.
SMILES,Wnt bcat act,esBAF inh,MITF act,HSF1 inhib,HSF1 activator
Cc1ccccc1NC(=S)N(Cc1ccccc1)Cc1cccs1,0,-,0,0,0
COc1ccc2cc(-c3ccsc3)ncc2c1,41,0,0,-,-
N/C(=N\OC(=O)c1cc(Br)ccc1Cl)c1ccccn1,0,-,0,0,0
O=C(O)C[C@H]1C[C@@H]2c3cc(NS(=O)(=O)c4ccccc4)ccc3O[C@@H]2[C@@H](CO)O1,-,0,-,-,-
Cc1nn(-c2ccc(N3CCCCC3)nn2)c(C)c1CCC(=O)Nc1ccc(F)c(F)c1,0,55,0,0,0
C[C@H](CO)N1C[C@H](C)[C@H](CN(C)C(=O)Nc2ccccc2)Oc2ccc(NC(=O)Cc3cn(C)c4ccccc34)cc2C1=O,-,0,-,-,-
COc1ccc(C)cc1-n1nnnc1SCc1nc2ccccc2s1,0,57,-,0,0
CCCC(=O)N1CCC1(C)C(=O)Nc1cc(-c2ccccc2)nn1C (stereo unspecified),33,55,-,-,-
Cc1ccc(/C=N\Nc2cn[nH]c(=O)c2Cl)cc1,0,53,0,0,0
Brc1ccc2[nH]c3c(N4CCc5ccccc5C4)ncnc3c2c1,-,-,-,0,58
Cc1noc(C)c1NC(=O)N1C[C@H](O)COC[C@@H]2O[C@H](CC(=O)NCC3CCCCC3)CC[C@H]21,-,0,-,-,-
CC(C)NC(=O)Nc1cccc2c1O[C@@H](CN(C)C(=O)NC1CCCCC1)[C@@H](C)CN([C@H](C)CO)C2=O,-,0,-,-,-
COc1ccc(Nc2ncnc3ccccc23)c(OC)c1,0,0,0,0,0
Cc1ccc(NC(=O)c2ccc(Nc3c([N+](=O)[O-])cc([N+](=O)[O-])cc3[N+](=O)[O-])cc2)cc1,0,-,0,-71,0
COc1ccc(OCC(=O)Nc2ccccc2O)cc1,-,0,-,0,74.5
COCC(=O)Nc1ccc2c(c1)[C@@H]1C[C@H](CC(=O)NCc3cccc(F)c3)O[C@H](CO)[C@@H]1O2,-,0,-,-,-
O=C(NC1=NCCS1)c1ccc(C(F)(F)F)cc1,0,52.8,87.2,0,0
C[C@H](CO)N1C[C@H](C)[C@H](CN(C)Cc2ccc(Oc3ccccc3)cc2)Oc2c(NC(=O)Nc3ccc(C(F)(F)F)cc3)cccc2C1=O,-,0,-,-,-
N#CCC(=O)N/N=C\c1cc(Br)ccc1OC/C=C/c1ccccc1,?,0,93,-,-
CCN1[C@@H]2c3ccc(-c4ccccc4OC)c(=O)n3C[C@@H]2[C@@H](CO)[C@@H]1C(=O)NCc1ccc(F)cc1,-,0,-,-,-
C[C@H]1CN([C@@H](C)CO)S(=O)(=O)c2ccc(C#CC3CCCCC3)cc2O[C@@H]1CN(C)C,-,0,-,-,-
O=C(NCCc1ccc(F)cc1)c1cccc(NC(=O)c2ccccc2)c1,0,65,0,0,0
CCC(C)NC(=O)c1cc(-c2ccc3c(c2)OCO3)on1 (stereo unspecified),41,0,88,0,0
O=C(COC(=O)c1ccccc1NC(=O)c1ccco1)NCCC1=CCCCC1,-,63,0,0,0
CSc1nnc(-c2ccccc2Cl)o1,-,0,0,0,0
SMILES,Wnt bcat act,esBAF inh,MITF act,HSF1 inhib,HSF1 activator
COc1cc(SC)ccc1C(=O)NCC1CCCO1 (stereo unspecified),0,0,0,-74.0,0
Cc1ccccc1-c1nnc(SCc2ccccc2)o1,-,63,-,0,64
C[C@H](CO)N1C[C@H](C)[C@@H](CN(C)S(=O)(=O)c2cccs2)Oc2c(NS(=O)(=O)c3cn(C)cn3)cccc2C1=O,47,0,0,-,-
O=C(Nc1ccc(-n2ccnc2P(=O)(O)c2ccccc2)cc1)c1ccccc1Cl,-,0,-,-55,0
C[C@H]1CN([C@@H](C)CO)C(=O)Cc2cc(NC(=O)c3ccncc3)ccc2O[C@H]1CN(C)C(=O)Nc1ccccc1,-,0,-,-,-
CCOC(=O)c1c(NC(=O)COC(=O)c2ccccn2)sc(C(=O)N(C)C)c1C,0,0,0,0,0
CC(=O)CSc1ncnc2c1cnn2-c1ccccc1,41.6,0,0,0,?
COC(=O)C[C@H]1CC[C@H]2[C@H](COc3ccc(NC(=O)Nc4cccc(C#N)c4)cc3C(=O)N2C)O1,-,0,-,-,-
C[C@@H]1CN([C@H](C)CO)C(=O)c2cccc(NS(=O)(=O)c3cn(C)cn3)c2O[C@@H]1CN(C)C(=O)Nc1ccccc1,-,0,-,-,-
N#C/C(=C\Nc1ccc2c(c1)OCCO2)c1nc2ccccc2[nH]1,-,44,0,0,0
Cc1ccc(NC(=O)CCc2c(C)nn(-c3ccc(N4CCOCC4)nn3)c2C)cc1F,0,53,0,0,0
CO[C@H]1CN(C)C(=O)c2cc(NS(C)(=O)=O)ccc2OC[C@H](C)N(CC2CC2)C[C@@H]1C,-,0,-,-,-
